# ± gives the standard deviation of the averaged measurements.
# Key:
# Assay in all cases: promoter activity interaction Z-score (Lux/OD deviation from empty-vector control); higher = stronger promoter induction by the compound
# [1] = test system: E. coli BW25113 acrABp lux reporter
# Outline: (§1)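 Wild-type E. coli BW25113 and three single-gene deletion strains, each carrying a low-copy luxCDABE promoter reporter, were grown at 37°C in 40 µl LB Lennox per well of a 384-well plate. Every compound was applied at four 1:2 dilutions in biological duplicates, and OD600 and luminescence were read every 30 min for 12 h. Integration covered 0–8 h for wild type and 1–9 h for deletion strains, and wells under 10% of the median growth value were removed. Scores are Z-transformed residuals of growth-normalised luminescence fitted against a control.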
# [2] = test system: E. coli BW25113 marRABp lux reporter
# Outline: as §1
# [3] = test system: E. coli BW25113 micFp lux reporter
# Outline: as §1
# [4] = test system: E. coli BW25113 ompFp lux reporter
# Outline: as §1
# [5] = test system: E. coli BW25113 robp lux reporter
# Outline: as §1
# [6] = test system: E. coli BW25113 soxSp lux reporter
# Outline: as §1
# [7] = test system: E. coli BW25113 tolCp lux reporter
# Outline: as §1
# [8] = 22.5 µg/ml, genetic background: wild type
# [9] = 22.5 µg/ml, genetic background: ΔmarA
# [10] = 22.5 µg/ml, genetic background: Δrob
# [11] = 22.5 µg/ml, genetic background: ΔsoxS
# [12] = 45 µg/ml, genetic background: wild type
# [13] = 45 µg/ml, genetic background: ΔmarA
# [14] = 45 µg/ml, genetic background: Δrob
# [15] = 45 µg/ml, genetic background: ΔsoxS
# [16] = 90.1 µg/ml, genetic background: wild type
# [17] = 90.1 µg/ml, genetic background: ΔmarA
# [18] = 90.1 µg/ml, genetic background: Δrob
# [19] = 90.1 µg/ml, genetic background: ΔsoxS
# [20] = 180.2 µg/ml, genetic background: wild type
# [21] = 180.2 µg/ml, genetic background: ΔmarA
# [22] = 180.2 µg/ml, genetic background: Δrob
# [23] = 180.2 µg/ml, genetic background: ΔsoxS
smiles,measurement,setting,value
CC(=O)Oc1ccccc1C(=O)O [Acetylsalicylic acid],promoter activity interaction Z-score,[1]; [8],-0.0985 ± 0.4
same,promoter activity interaction Z-score,[1]; [9],-0.517 ± 0.098
same,promoter activity interaction Z-score,[1]; [10],-0.0077 ± 0.088
same,promoter activity interaction Z-score,[1]; [11],-0.0154 ± 0.64
same,promoter activity interaction Z-score,[1]; [12],-0.074 ± 0.32
same,promoter activity interaction Z-score,[1]; [13],0.0467 ± 0.55
same,promoter activity interaction Z-score,[1]; [14],0.166 ± 0.1
same,promoter activity interaction Z-score,[1]; [15],0.231 ± 0.27
same,promoter activity interaction Z-score,[1]; [16],-0.285 ± 0.52
same,promoter activity interaction Z-score,[1]; [17],-0.333 ± 1.1
same,promoter activity interaction Z-score,[1]; [18],-0.137 ± 0.07
same,promoter activity interaction Z-score,[1]; [19],0.467 ± 0.76
same,promoter activity interaction Z-score,[1]; [20],0.092 ± 0.075
same,promoter activity interaction Z-score,[1]; [21],-0.505 ± 0.22
same,promoter activity interaction Z-score,[1]; [22],0.377 ± 0.044
same,promoter activity interaction Z-score,[1]; [23],1.71 ± 1.2
same,promoter activity interaction Z-score,[2]; [8],0.161 ± 0.7
same,promoter activity interaction Z-score,[2]; [9],0.108 ± 0.13
same,promoter activity interaction Z-score,[2]; [10],0.479 ± 0.51
same,promoter activity interaction Z-score,[2]; [11],0.261 ± 0.009
same,promoter activity interaction Z-score,[2]; [12],0.512 ± 0.54
same,promoter activity interaction Z-score,[2]; [13],0.152 ± 0.14
same,promoter activity interaction Z-score,[2]; [14],0.623 ± 0.14
same,promoter activity interaction Z-score,[2]; [15],0.318 ± 0.23
same,promoter activity interaction Z-score,[2]; [16],0.0791 ± 0.33
same,promoter activity interaction Z-score,[2]; [17],-0.0396 ± 0.066
same,promoter activity interaction Z-score,[2]; [18],0.404 ± 0.071
same,promoter activity interaction Z-score,[2]; [19],0.469 ± 0.2
same,promoter activity interaction Z-score,[2]; [20],1.81 ± 0.28
same,promoter activity interaction Z-score,[2]; [21],1.65 ± 0.22
same,promoter activity interaction Z-score,[2]; [22],2.07 ± 0.099
same,promoter activity interaction Z-score,[2]; [23],1.89 ± 0.43
same,promoter activity interaction Z-score,[3]; [8],0.2 ± 0.11
same,promoter activity interaction Z-score,[3]; [9],0.0379 ± 0.26
same,promoter activity interaction Z-score,[3]; [10],0.404 ± 0.28
same,promoter activity interaction Z-score,[3]; [11],0.0828 ± 0.038
same,promoter activity interaction Z-score,[3]; [12],0.294 ± 0.19
same,promoter activity interaction Z-score,[3]; [13],0.0785 ± 0.071
same,promoter activity interaction Z-score,[3]; [14],0.518 ± 0.31
same,promoter activity interaction Z-score,[3]; [15],0.285 ± 0.12
same,promoter activity interaction Z-score,[3]; [16],0.237 ± 0.08
same,promoter activity interaction Z-score,[3]; [17],0.0592 ± 0.067
same,promoter activity interaction Z-score,[3]; [18],1.19 ± 0.68
same,promoter activity interaction Z-score,[3]; [19],0.855 ± 0.27
same,promoter activity interaction Z-score,[3]; [20],1.38 ± 0.096
same,promoter activity interaction Z-score,[3]; [21],0.189 ± 0.12
same,promoter activity interaction Z-score,[3]; [22],2.72 ± 0.048
same,promoter activity interaction Z-score,[3]; [23],2.65 ± 0.019
same,promoter activity interaction Z-score,[4]; [8],0.15 ± 0.52
same,promoter activity interaction Z-score,[4]; [9],-0.0334 ± 0.0097
same,promoter activity interaction Z-score,[4]; [10],-0.332 ± 0.11
same,promoter activity interaction Z-score,[4]; [11],-0.533 ± 0.19
same,promoter activity interaction Z-score,[4]; [12],0.0711 ± 0.62
same,promoter activity interaction Z-score,[4]; [13],-0.0561 ± 0.37
same,promoter activity interaction Z-score,[4]; [14],-0.229 ± 0.49
same,promoter activity interaction Z-score,[4]; [15],-0.162 ± 0.16
same,promoter activity interaction Z-score,[4]; [16],-0.597 ± 0.69
same,promoter activity interaction Z-score,[4]; [17],-0.411 ± 0.14
same,promoter activity interaction Z-score,[4]; [18],-0.956 ± 0.38
same,promoter activity interaction Z-score,[4]; [19],0.0662 ± 0.72
same,promoter activity interaction Z-score,[4]; [20],-0.594 ± 0.36
same,promoter activity interaction Z-score,[4]; [21],-0.771 ± 0.14
same,promoter activity interaction Z-score,[4]; [22],-0.628 ± 0.52
same,promoter activity interaction Z-score,[4]; [23],-0.165 ± 0.36
same,promoter activity interaction Z-score,[5]; [8],0.17 ± 0.36
same,promoter activity interaction Z-score,[5]; [9],-0.635 ± 0.24
same,promoter activity interaction Z-score,[5]; [10],0.299 ± 0.26
same,promoter activity interaction Z-score,[5]; [11],-0.394 ± 1.1
same,promoter activity interaction Z-score,[5]; [12],0.406 ± 0.86
same,promoter activity interaction Z-score,[5]; [13],0.328 ± 0.074
same,promoter activity interaction Z-score,[5]; [14],0.109 ± 1.1
same,promoter activity interaction Z-score,[5]; [15],0.454 ± 0.65
same,promoter activity interaction Z-score,[5]; [16],-0.235 ± 0.3
same,promoter activity interaction Z-score,[5]; [17],0.332 ± 0.19
same,promoter activity interaction Z-score,[5]; [18],-0.142 ± 0.65
same,promoter activity interaction Z-score,[5]; [19],0.2 ± 0.77
same,promoter activity interaction Z-score,[5]; [20],-0.797 ± 0.23
same,promoter activity interaction Z-score,[5]; [21],-0.595 ± 0.25
same,promoter activity interaction Z-score,[5]; [22],-0.635 ± 0.52
same,promoter activity interaction Z-score,[5]; [23],-0.507 ± 0.57
same,promoter activity interaction Z-score,[6]; [8],0.245 ± 0.03
same,promoter activity interaction Z-score,[6]; [9],0.396 ± 0.012
same,promoter activity interaction Z-score,[6]; [10],0.336 ± 0.03
same,promoter activity interaction Z-score,[6]; [11],0.386 ± 0.52
same,promoter activity interaction Z-score,[6]; [12],0.214 ± 0.2
same,promoter activity interaction Z-score,[6]; [13],0.405 ± 0.076
same,promoter activity interaction Z-score,[6]; [14],0.388 ± 0.19
same,promoter activity interaction Z-score,[6]; [15],0.494 ± 0.84
same,promoter activity interaction Z-score,[6]; [16],0.119 ± 0.042
same,promoter activity interaction Z-score,[6]; [17],0.218 ± 0.23
same,promoter activity interaction Z-score,[6]; [18],0.406 ± 0.2
same,promoter activity interaction Z-score,[6]; [19],0.157 ± 0.64
same,promoter activity interaction Z-score,[6]; [20],0.054 ± 0.12
same,promoter activity interaction Z-score,[6]; [21],0.327 ± 0.073
same,promoter activity interaction Z-score,[6]; [22],0.525 ± 0.097
same,promoter activity interaction Z-score,[6]; [23],0.502 ± 1.1
same,promoter activity interaction Z-score,[7]; [8],0.458 ± 0.6
same,promoter activity interaction Z-score,[7]; [9],-1.26 ± 1.6
same,promoter activity interaction Z-score,[7]; [10],-0.642 ± 0.11
same,promoter activity interaction Z-score,[7]; [11],0.238 ± 0.11
same,promoter activity interaction Z-score,[7]; [12],0.0937 ± 0.17
same,promoter activity interaction Z-score,[7]; [13],0.783 ± 0.48
same,promoter activity interaction Z-score,[7]; [14],0.602 ± 0.1
same,promoter activity interaction Z-score,[7]; [15],0.898 ± 0.65
same,promoter activity interaction Z-score,[7]; [16],0.202 ± 0.78
same,promoter activity interaction Z-score,[7]; [17],1.21 ± 0.39
same,promoter activity interaction Z-score,[7]; [18],1.08 ± 0.51
same,promoter activity interaction Z-score,[7]; [19],1.29 ± 0.033
same,promoter activity interaction Z-score,[7]; [20],-0.456 ± 0.15
same,promoter activity interaction Z-score,[7]; [21],-0.659 ± 0.06
same,promoter activity interaction Z-score,[7]; [22],1.91 ± 0.78
same,promoter activity interaction Z-score,[7]; [23],2.01 ± 0.4

# Source: the supplement of paper PMC12282887
